Sampled rows, rich in hits. Any-hit rate of the full collection: about 14%.
LmPK inhibitor: LmPK (Leishmania mexicana) enzyme inhibition; actives 0.37% (n = 290,000); Q27686; AID 1721; Potency, µM (doses to about 57.5 µM), for the others: at the highest dose activity change, negative = inhibition, usual class: inhibitors; purified LmPK, Kinase-Glo ATP luminescence, 1 h; note: potency is the fitted concentration of half-maximal effect; % is set by controls: 0 for no effect and ±100 for the full control effect
Target sequence (Q27686 whole entry, looked up): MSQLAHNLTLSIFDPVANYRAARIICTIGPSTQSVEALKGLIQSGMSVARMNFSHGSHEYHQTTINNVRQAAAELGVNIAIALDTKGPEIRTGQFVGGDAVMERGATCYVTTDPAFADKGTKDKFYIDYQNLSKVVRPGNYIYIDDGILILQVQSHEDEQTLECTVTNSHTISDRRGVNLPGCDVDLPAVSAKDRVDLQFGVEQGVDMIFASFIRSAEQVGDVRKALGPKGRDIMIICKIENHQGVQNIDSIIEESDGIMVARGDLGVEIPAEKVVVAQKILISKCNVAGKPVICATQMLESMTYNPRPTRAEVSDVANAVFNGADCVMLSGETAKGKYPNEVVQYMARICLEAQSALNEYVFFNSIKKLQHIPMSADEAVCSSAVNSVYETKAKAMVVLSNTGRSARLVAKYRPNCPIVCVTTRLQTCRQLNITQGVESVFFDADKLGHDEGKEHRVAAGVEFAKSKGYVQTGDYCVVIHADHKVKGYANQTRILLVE
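In 50 mM imidazole pH 7.2 with 7 mM MgCl2, LmPK (0.1 nM) turned over PEP (0.5 mM) and ADP (0.1 mM) for 1 h at room temperature. Luciferase read-out of ATP.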
NS1 function inh: blocks influenza NS1 protein function; actives 0.4% (n = 270,000); Potency, µM (series often up to 46.1 µM), inactives show top-dose activity, positive = more growth; calls by dose curve; note: potency is the fitted concentration of half-maximal effect; actives are rising curves; nearly all actives have a fitted effect of over 50% in size
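Growth recovery, yeast-based: influenza A NS1 expressed in S. cerevisiae causes slow growth, and suppressors are detected by OD600. The parent strain without NS1 is used as positive control.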
Cycloheximide cs: counter-screen for Shiga toxin inhibitors: cycloheximide protein synthesis inhibition; cell reporter, cycloheximide protein synthesis inhibition counterscreen; max response, %; actives 12% (n = 300,000); in the data active = max response mostly above about 13%, no sharp cut-off; inactive = mostly below about 14%; note: read at 38.3 µM for the half of the compounds with a filed dose; 0% is about no effect
FBPA Giardia inh: inhibitors of Giardia lamblia fructose-1,6-bisphosphate aldolase; A8B2U2; purified Giardia FBPA; Potency, µM (doses to about 59.6 µM), for the others: at the highest dose activity, negative = inhibition, actives largely listed as inhibitors; actives 0.71% (n = 290,000); note: potency is the fitted concentration of half-maximal effect; % is set by controls: 0 for no effect and ±100 for the full control effect; nearly all actives have a fitted effect of over 55% in size
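40 nM FBPA preincubated 10 min at RT with compound (up to 57.5 uM final), then substrate plus GAPDH/TPI/NAD/arsenate coupling and diaphorase/resazurin added. Fluorescence read after 20 min at RT, 525/598 nm.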
Shiga inhibitor: Shiga toxin inhibition; Vero cells, Shiga toxin protein synthesis inhibition reporter; inhibition, % at 38.7 µM; actives 9.2% (n = 290,000); in the data active = inhibition mostly above about 28%, no sharp cut-off; inactive = mostly below about 43%; note: 0% is about no effect
Active calls of the source: *; i = inactive; ? = inconclusive; . = no result shown; + = active, no number; [ ] = dose if it differs, or a comment. Unless noted, calls come from the whole dose curve; as a rule, active = well fitted curve in the direction sought with a large enough effect; inconclusive = small, poorly fitted or top-dose-only effect, or another doubt; inactive = no such curve, though single readings can be large; an effect the other way counts as inactive or inconclusive.

SMILES	LmPK inhibitor	NS1 function inh	Cycloheximide cs	FBPA Giardia inh	Shiga inhibitor
CC(C)c1nnc(SCC(=O)NC2CCCCC2)n1C	1.5%	6.3%	-1.3	-2.2%	-5.5
CN(C)c1ccc(C(=O)c2ccc(N(C)C)c3ccccc23)cc1	2.2%	18.7%	24.8*	-4.3%	68.2*
NC(=O)c1c(NC(=O)c2ccco2)sc2c1CCC2	7.3%	-41.5%	22.3*	-0.1%	43.5*
Cc1nn(C(=O)c2cccs2)c(C)c1CN1C(=O)c2ccccc2C1=O	1.3%	1.9%	-3.9	4.5%	-17.3
CCOc1ccc(-c2csc(NC(=O)c3ccco3)n2)cc1	-2.0%	-6.1%	39.4*	-27.0%	98.4
Cc1ccc(NCCC(=O)c2ccc(Cl)cc2)cc1C	5.8%	0.2%	-1.4	.	21.6
Fc1ccc(C2=NOC(c3nnc(-c4ccccc4)o3)C2)cc1 (stereo unspecified)	0.8%	-4.8%	8.2	1.6%	6.0
CCc1nc(OCc2ccco2)c2sc3nc4c(cc3c2n1)COC(C)(C)C4	-12.0%	-10.2%	4.3	-10.1%	5.4
CCOc1ccc(/C=C2\SC(=O)N(CCNC(=O)C3COc4ccccc4O3)C2=O)cc1OC (stereo unspecified)	1.7%	8.4%	19.3*	-3.2%	16.5
CC(C)NC(=O)COc1coc(CN2CCN(Cc3ccccc3)CC2)cc1=O	-8.7%	1.3%	-2.7	.	-7.6
O=C(Nc1ccc(C(F)(F)F)cc1)C1(c2ccccc2)CC1	3.2%	-1.5%	11.5*	0.8%	18.4
Cc1ccc(CN2C(=O)c3ccccc3NC23CCN(Cc2ccccc2)CC3)cc1	6.0%	.	-1.7	-4.7%	35.4
CCOc1ccc(-c2nc(CN3CCCC(C(=O)N4CCOCC4)C3)c(C)o2)cc1 (stereo unspecified)	-7.0%	3.8%	17.6*	-7.0%	31.0*
Cc1sc2ncnc(NCC(O)c3ccccc3)c2c1C (stereo unspecified)	-11.2%	-3.3%	22.5*	.	81.9*
Cc1ccc(C)c(N2CCN(C(=O)CCCn3ncn4c(cc5occc54)c3=O)CC2)c1	0.6%	-48.6%	9.7	?	-8.7
Cc1cccc(C(=O)c2cn[nH]c2-c2ccc(C)cc2O)c1	8.2%	-26.3%	-1.6	-0.1%	.
O=C(N/N=C/c1ccc(OC(=O)c2cccc(F)c2)cc1)c1cccnc1	1.4%	-11.3%	-3.2	14.8%	22.4
CCOc1nc(NCc2ccco2)nc(Nc2ccccc2F)n1	1.2%	3.4%	26.6*	-0.6%	+
CC(CN1CCCCC1)OC(=O)c1ccc2c(c1)OCO2 (stereo unspecified)	-0.3%	-6.3%	25.2*	-5.4%	24.4
Cn1c(N)c(S(=O)(=O)N2CCCC2)c(=O)n(C)c1=O	-3.4%	3.0%	-2.0	0.3%	-11.1
CC(C)CO/N=C1/C[C@@H](O)[C@@H](O)[C@@H]2[C@@H]3C(=O)N(Cc4ccc5c(c4)OCO5)C(=O)[C@H]3CC[C@@H]12	.	.	.	2.6%[12.9 µM]	.
O=C(N/N=C1\CCCc2ccccc21)c1ccccc1Cl	5.7%	-3.2%	36.2*	-0.3%	63.2*
O=C(NCc1ccco1)C1CCN(C(=O)c2ccc([N+](=O)[O-])cc2)CC1	-2.4%	9.8%	7.3	8.3%	9.4
Cc1ccc(NC(=O)c2nnn(CC(=O)Nc3ccc4c(c3)OCO4)c2N)cc1C	8.3%	1.2%	20.7*	-9.5%	22.9
CC1CCN(C(=O)Nc2cccc(NC(=O)N3CCC(C)CC3)c2)CC1	1.8%	-10.9%	8.1	-26.1%	7.6
SMILES	LmPK inhibitor	NS1 function inh	Cycloheximide cs	FBPA Giardia inh	Shiga inhibitor
O=C(CSc1nc2ccccc2o1)c1cc2ccccc2oc1=O	3.2%	-7.5%	24.9*	1.7%	88.7*
Cc1ccc(NC2CCCN(C(=O)C3CCCCC3)C2)cc1C (stereo unspecified)	-7.8%	-43.0%	4.8	-2.1%	-7.0
Cn1c2cc(C=O)sc2c2cnn(Cc3ccccc3F)c(=O)c21	.	.	-6.0	.	-7.0
COc1ccc(N2CC(C(=O)Nc3nc4ccc(OC)cc4s3)CC2=O)cc1 (stereo unspecified)	0.0%	1.0%	9.5	-0.4%	22.5
O=C(Oc1ccccc1)c1cccc(COC(=O)c2cnccn2)c1	2.2%	-28.3%	36.1*	8.1%	+
CCOC(=O)C1(Cc2ccccc2C)CCCN(C(=O)c2ccc(CSC)o2)C1 (stereo unspecified)	-2.6%	-15.3%	1.4	.	12.3
CCOC(=O)c1ccc(NC(=O)CSc2ccc(-c3cccnc3)nn2)cc1	3.3%	.	16.4*	-4.9%	53.9
CCCN(CC(=O)Nc1ccc(Cl)cc1Cl)C(=O)/C=C/c1ccco1	-2.9%	-22.6%	76.8*	-0.5%	174.1*
CN1CCN(c2ncc3nc(CCc4ccccc4)c(=O)n(CCC#N)c3n2)CC1	.	.	.	-4.2%	.
CC(=O)Nc1ccc(S(=O)(=O)Nc2cccc(-c3cn4cccnc4n3)c2)cc1	-1.0%	.	11.2	1.0%	-3.3
COc1ccccc1NC(=O)Cn1nnc(C(=O)Nc2ccccc2)c1N	2.2%	5.2%	11.4	3.0%	12.1
